Inconclusive results are not listed. Entries that show only a call come without a potency. Active and inactive are the calls of the source. The call rests on the fitted dose curve; in most records, active means well fitted cell-killing curve with a large enough effect; inconclusive means small, poorly fitted or top-dose-only effect; inactive means no such curve, though single readings can be large or run the other way. Numbered stars: 1 amine (or outer) side, 2 acyl side, 3 side chain; on linkers, the order of the positions; unused ones are H or OH. Bridge positions count the residues as written; N and C are the ends. Square brackets hold non-standard residues; d marks the D form. Peptide text beside a SMILES is read from it. I, II: the chains in the order shown. Actinocin(9to1) = Cc1c2oc3c(C)ccc(C(=O)[*:1])c3nc-2c(C(=O)[*:2])c(N)c1=O; NMeV = CN[C@H](C(=O)O)C(C)C; Sar = CNCC(=O)O
Potency means the concentration at half of the fitted maximal effect.

A short description of this experiment: qHTS of pediatric cancer cell lines to identify multiple opportunities for drug repurposing: Primary screen for OHS-50 cells (AID 1347103). Further: nearly all actives have a fitted effect of over 40% in size. The conditions noted are these: OHS-50 osteosarcoma viability, CellTiter-Glo luminescence, 48 h; series mostly up to 57.3 µM. The text has this:
Drug repurposing or repositioning has been offered as a strategy for drug development in oncology programs. This approach has special potential for childhood cancers and other rare or orphan diseases, where the expected return on new drug development has been a disincentive to pharmaceuticals.
In this project we exploit the poly-pharmacology of drugs to discover new indications via phenotypic screening of a panel of 19 well-characterized cell lines derived from solid tumors seen in children and adolescents. The goal is to identify approved drugs with previously unrecognized anticancer properties that has the potential to reveal new mechanisms and biological processes involved in carcinogenesis or drug resistance. We employed a titration-based paradigm (quantitative high-throughput screening or qHTS), where all compounds were tested at multiple concentrations for their effect on cell viability. Concentration-response curves (CRCs) were derived directly from the primary screen, and both potency and efficacy values were used to identify compounds with robust bioactivity profiles. We screened the NIH Chemical Genomics Center (NCGC) Pharmaceutical Collection (NPC) and Mechanism Interrogation Plate (MIPE) small molecule collections of approved and investigational compounds against these cell lines; and measured metabolically active cells after 48 hours of compound treatment as a proxy for cell viability.
Assay Submitter: Nathalia J. Martinez, National Center for Advancing Translational Sciences, National Institutes of Health, Rockville, MD, USA; email: natalia.martinez@nih.gov
[1] Shen, M et al. Quantitative high-throughput phenotypic screening of pediatric cancer cell lines identifies multiple opportunities for drug repurposing. Oncotarget 2017 Dec 19;9(4):4758-4772. PMID 29435139.
The cells were obtained from University of North Carolina (UNC), Pediatric Preclinical Testing Program (PPT), and Coriell Institute (CI).
qHTS cell viability assay:
Cells were assayed in growth media at a density of 500-1,000 cells/well. Five microliters of cells were dispensed into 1,536-well, white, solid-bottom, TC-treated plates (Greiner Bio One) using a multidrop dispenser and incubated at 37 degrees C, 5% CO2, under a humidified atmosphere for 5 hours. Twenty-three nanoliters of compounds and controls (neutral control DMSO or positive control bortezomib at final concentration of 2.3 µM) were subsequently transferred by Kalypsys pintool. For primary screens, the MIPE collection was tested at 11-point dilutions (final concentrations range from 0.78 nM to 46 µM) and the NPC collection at 8-point dilutions (final concentrations range from 0.59 nM to 46 µM). Compounds tested in follow-up screens were assayed at 11-point dilutions. Cells were incubated for 48 hours, followed by addition of 3 µL of CellTiter-Glo (Promega). After a 15 min incubation at room temperature, samples were analyzed for luminescence intensity using a ViewLux High-throughput CCD imager equipped with clear filters.
In general terms: In qHTS, concentration-response curves come from the screen itself.
For `CN(C)CC/C=C1/c2ccccc2COc2ccc(CC(=O)O)cc21`, the Potency result is “inactive”. Next, `O=C(O)CCCCC(=O)O`: “inactive”; `CC[N+](CC)(CCNC(=O)C(=O)NCC[N+](CC)(CC)Cc1ccccc1Cl)Cc1ccccc1Cl`: “inactive”. For `C=CCc1ccc(O)c(OC)c1`, the Potency entry is “inactive”. Next, `C[C@]12C=CC(=O)C=C1CC[C@@H]1[C@@H]2[C@@H](O)C[C@@]2(C)[C@H]1CC[C@]2(O)C(=O)CO`: “inactive”; `Nc1ccn([C@@H]2O[C@H](CO)[C@@H](O)C2(F)F)c(=O)n1`: 11 µM (active); `CC(C)(C)NC(=O)[C@@H]1CN(Cc2cccnc2)CCN1C[C@@H](O)C[C@@H](Cc1ccccc1)C(=O)N[C@H]1c2ccccc2C[C@H]1O`: “inactive”. Next, `C/C=C(/C(=C/C)c1ccc(O)cc1)c1ccc(O)cc1`: 21.9 µM (active).

On to `Cc1cccn2c(=O)c(-c3nnn[nH]3)cnc12`, for which the Potency entry was “inactive”.

As for `CC(=O)N(O)CCCCCNC(=O)CCC(=O)N(O)CCCCCNC(=O)CCC(=O)N(O)CCCCCN`, the Potency is 13.8 µM (active).

Turning to `NC(=O)CC[C@@H]1NC(=O)[C@H](Cc2ccccc2)NC(=O)[C@H](Cc2ccc(O)cc2)NC(=O)CCSSC[C@@H](C(=O)N2CCC[C@H]2C(=O)N[C@@H](CCCN=C(N)N)C(=O)NCC(N)=O)NC(=O)[C@H](CC(N)=O)NC1=O`, the Potency entry is “inactive”. In the case of `Cc1ccc(Nc2c(F)cccc2Cl)c(CC(=O)O)c1`, the Potency result is “inactive”.

For the compound `NC(CS)C(=O)O` (stereo not given), the Potency entry is “inactive”. Next, `Cc1ccnc(NS(=O)(=O)c2ccc(N)cc2)n1`: “inactive”; `CCN1CCC[C@H]1CNC(=O)c1c(OC)ccc(Br)c1OC`: “inactive”; `C=C1C[C@H]2[C@@H]3C=C(C)C4=CC(=O)CC[C@]4(C)[C@H]3CC[C@]2(C)[C@@]1(OC(C)=O)C(C)=O`: 30.9 µM (active). The same measure for `NC(CO)(CO)CO`: “inactive”. The same measure for `CCC(=O)c1c(O)cc(O)cc1O`: “inactive”; for `CC/C(=C(/CC)c1ccc(O)cc1)c1ccc(O)cc1`: 15.5 µM (active); for `CCN1CCCC1=O`: “inactive”.

On to `CCOC(=O)[C@H](CCc1ccccc1)N[C@@H](C)C(=O)N1Cc2ccccc2C[C@H]1C(=O)O`, for which the Potency entry is “inactive”.

Take `COCc1c(C(C)C)nc(C(C)C)c(/C=C/[C@@H](O)C[C@@H](O)CC(=O)O)c1-c1ccc(F)cc1`: the Potency is 0.309 µM (active). Next, `CC1(C)OC[C@@H](COC(=O)CCc2ccc(OC[C@@H](O)CNCCNC(=O)N3CCOCC3)cc2)O1`: “inactive”; `C[C@]12CCC(=O)C=C1CC[C@H]1[C@@H]3CC[C@](O)(C(=O)CO)[C@@]3(C)C[C@H](O)[C@@]12F`: “inactive”; `CCCCCCC[N+](CC)(CC)CCCCc1ccc(Cl)cc1`: 3.89 µM (active). The same measure for `CN1C(CCl)Nc2cc(Cl)c(S(N)(=O)=O)cc2S1(=O)=O` (stereo not given): “inactive”; for `CC(=O)OCC(=O)[C@@]1(OC(C)=O)[C@@H](C)C[C@H]2[C@@H]3C[C@H](F)C4=CC(=O)C=C[C@]4(C)[C@@]3(F)[C@@H](O)C[C@@]21C`: “inactive”; for `Nc1ccc(C(=O)Nc2ccccc2N)cc1`: 6.17 µM (active). Next, `CC(C)(C)CC(C)(C)c1ccc(OCCOCC[N+](C)(C)Cc2ccccc2)cc1`: 6.17 µM (active); `CN(C/C=C/c1ccccc1)Cc1cccc2ccccc12`: 27.6 µM (active); `O=c1c(-c2ccccc2)c1-c1ccccc1`: 13.8 µM (active). As to `COC(=O)[C@@H]1CC2=CC(=O)CC[C@]2(C)[C@@]23O[C@@H]2C[C@@]2(C)[C@@H](CC[C@@]24CCC(=O)O4)[C@H]13`, the Potency entry was “inactive”. Next, `OCc1ccccc1O`: “inactive”; `Cc1c2oc3c(C)ccc(C(=O)N[C@@H]4C(=O)N[C@H](C(C)C)C(=O)N5CCC[C@H]5C(=O)N(C)CC(=O)N(C)[C@@H](C(C)C)C(=O)O[C@@H]4C)c3nc-2c(C(=O)N[C@@H]2C(=O)N[C@H](C(C)C)C(=O)N3CCC[C@H]3C(=O)N(C)CC(=O)N(C)[C@@H](C(C)C)C(=O)O[C@@H]2C)c(N)c1=O` (I: T[dV]P[Sar][NMeV] / II: T[dV]P[Sar][NMeV]; ester I:1-I:C, II:1-II:C; linker I:N-II:N via Actinocin(9to1)): 0.0347 µM (active).

As for `CN=C(NC#N)NCCSCc1csc(N=C(N)N)n1`, the Potency result was “inactive”. The same measure for `CCCOC(C(=O)OC1CCN(C)CC1)(c1ccccc1)c1ccccc1`: 27.6 µM (active); for `C[C@H](O)C(=O)Nc1c(I)c(C(=O)NC(CO)CO)c(I)c(C(=O)NC(CO)CO)c1I`: “inactive”. The same measure for `O=C1c2ccccc2C(=O)C1c1ccccc1`: “inactive”; for `Cc1cc2c(cc1CC(=O)c1sccc1S(=O)(=O)Nc1onc(C)c1Cl)OCO2`: “inactive”; for `NCCC(O)(P(=O)(O)O)P(=O)(O)O`: “inactive”.

The record behind these values is PubChem BioAssay (NCATS).
